The values that follow come from PubChem BioAssay.

The target of test [1] is Cell division control protein 42 homolog (Homo sapiens) (UniProt P60953). In words: inhibition of fluorescent GTP binding to constitutively active Cdc42 – biochemical, multiplex bead flow cytometry, Bodipy-FL-GTP, dose response (AID 1333;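 active = fitted half-maximal concentration within the tested dose range, moderate curve steepness, a statistically real signal drop, and little compound fluorescence or tag-binding interference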).
Cell division control protein 42 homolog (Homo sapiens), sequence (P60953 whole entry, looked up): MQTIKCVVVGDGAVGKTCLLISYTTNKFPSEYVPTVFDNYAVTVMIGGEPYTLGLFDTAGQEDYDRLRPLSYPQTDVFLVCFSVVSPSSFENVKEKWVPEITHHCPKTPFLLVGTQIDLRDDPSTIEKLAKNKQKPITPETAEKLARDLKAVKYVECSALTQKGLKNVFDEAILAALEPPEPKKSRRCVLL
For test [2] the target is unchanged. In words: inhibition of fluorescent GTP binding to wildtype Cdc42 – biochemical, multiplex bead flow cytometry, Bodipy-FL-GTP, dose response (AID 1334;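 active = fitted half-maximal concentration within the tested range, moderate curve steepness, significant signal drop, and little compound fluorescence or bead-linkage interference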). The settings on record: bead-based flow cytometry, Bodipy-FL-GTP binding to GST-Cdc42; at 100 µM (top of the series) unless noted.
Test [3] has as its target GTPase HRas (Homo sapiens) (UniProt P01112). Kind of test: Ras wt fluorescent GTP loading blockade – biochemical, wildtype, multiplex bead flow cytometry, dose response (AID 1335). Particulars: bead-based flow cytometry, Bodipy-GTP binding to GST-Ras; at 100 µM (top of the series) unless noted.
The test system of test [4] is Ras-related protein Rab-7a (dog), GTP binding. Kind of test: blockers of fluorescent GTP binding to Rab7 – biochemical, wildtype, multiplex bead flow cytometry, dose response (AID 1336; call rule not given here).
The target of test [5] is Ras-related C3 botulinum toxin substrate 1 (Homo sapiens) (UniProt P63000). Kind of test: inhibition of wildtype Rac1 nucleotide loading – biochemical, multiplex bead flow cytometry, dose response (AID 1340;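 active = dose curve with midpoint inside tested range, moderate steepness, plateau gap beyond fit error, low compound glow and bead-link interference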). The settings on record: GST-Rac1 beads, Bodipy-FL-GTP binding; at 100 µM (top of the series) unless noted.
Test [6] addresses GTPase HRas (Homo sapiens) (UniProt P01112). Kind of test: blockade of GTP loading onto mutant Ras – biochemical, activated mutant, multiplex bead flow cytometry, dose response (AID 1341;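 active = dose-response curve with midpoint inside the tested range, moderate steepness, significant amplitude and little compound fluorescence or bead-attachment interference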;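 also: GST-tagged constitutively activated Ras mutant immobilized on beads and multiplexed with other GTPases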).

For part of these data: Measured potencies and affinities stand elsewhere. Activity calls are given as the source filed them.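 The calls were made as follows, unless noted: active = fitted half-maximal concentration within 10 nM to 100 µM, steepness 0.5 to 2, significant signal drop, low assay interference; inactive = the rest.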

GTPase HRas (Homo sapiens), sequence (P01112 whole entry, looked up): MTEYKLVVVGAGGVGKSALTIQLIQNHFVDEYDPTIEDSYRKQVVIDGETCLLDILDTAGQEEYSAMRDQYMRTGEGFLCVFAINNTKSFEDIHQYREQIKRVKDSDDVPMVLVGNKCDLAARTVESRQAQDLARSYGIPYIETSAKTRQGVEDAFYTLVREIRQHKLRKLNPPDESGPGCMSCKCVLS

As for `O=C(O)Cn1cc(C(=O)C2CCCCC2)c2ccccc21`, the outcome in test [1], in test [4] and in test [6] was inactive. Further, the fluorescence, percent of control (lower = inhibition) in test [2] was 59.5%. In addition, in test [3], the GTP binding, percent of control was determined as 88.6%. This compound also registered a GTP binding signal, raw median fluorescence (lower = inhibition) (MCF (arbitrary fluorescence units)) in test [5] of 32.

`COc1cc(/C=C2\SC(c3ccccc3)=NC2=O)cc(Cl)c1O`: the outcome in test [1], in test [4] and in test [6] was inactive. Besides, the fluorescence, percent of control (lower = inhibition) in test [2] stood at 26.3%. The GTP binding, percent of control in test [3] is 71%. The compound further had a GTP binding signal, raw median fluorescence (lower = inhibition) (MCF (arbitrary fluorescence units)) in test [5] of 190.

Consider `COCCN(C(=S)Nc1cc(C)ccc1C)C(C)c1cccnc1` (stereo not given), for which the result in test [1], in test [4] and in test [6] was inactive. Besides, the fluorescence, percent of control (lower = inhibition) in test [2] is 52.6%. Also, in test [3], the GTP binding, percent of control stood at 63.7%. The same compound registered a GTP binding signal, raw median fluorescence (lower = inhibition) (MCF (arbitrary fluorescence units)) in test [5] of 212.

Regarding `O=c1[nH]c(N/N=C/c2ccc(O)cc2)nc2ccccc12`, the compound was called inactive in test [1], in test [4] and in test [6]. Further, the fluorescence, percent of control (lower = inhibition) in test [2] turned out to be 31.4%. Moreover, the GTP binding, percent of control in test [3] stood at 71%. In test [5], this compound returned a GTP binding signal, raw median fluorescence (lower = inhibition) (MCF (arbitrary fluorescence units)) of 259.

`Cc1ccc(NCC(=O)c2ccccc2)cc1Cl`: the outcome in test [1], in test [4] and in test [6] was inactive. In test [2], the fluorescence, percent of control (lower = inhibition) was found to be 36.3%. In test [3], this compound returned a GTP binding, percent of control of 80.6%. This compound returned a GTP binding signal, raw median fluorescence (lower = inhibition) (MCF (arbitrary fluorescence units)) in test [5] of 256.

As to `COC(=O)c1cc(NC(=O)c2cccc(Cl)c2)c(=O)oc1/C=C/Nc1cc(C)cc(C)c1`, the outcome in test [1], in test [4] and in test [6] was inactive. In addition, the fluorescence, percent of control (lower = inhibition) in test [2] came to 193%. Further, the GTP binding, percent of control in test [3] stood at 237%. The GTP binding signal, raw median fluorescence (lower = inhibition) (MCF (arbitrary fluorescence units)) in test [5] stood at 563.

Regarding `COC(=O)c1cccc(Nc2cc(C)nc(-c3ccccc3O)n2)c1`, the compound was classed as inactive in test [1], in test [4] and in test [6]. Moreover, the fluorescence, percent of control (lower = inhibition) in test [2] came to 43.1%. The compound also yielded a GTP binding, percent of control in test [3] of 54.2%. The compound also registered a GTP binding signal, raw median fluorescence (lower = inhibition) (MCF (arbitrary fluorescence units)) in test [5] of 148.

`CCN=C1S/C(=C\c2ccc(OC)c(OCC)c2)C(=O)N1CC`: the compound was classed as inactive in test [1], in test [4] and in test [6]. The fluorescence, percent of control (lower = inhibition) in test [2] amounted to 50.8%. The compound further registered a GTP binding, percent of control in test [3] of 60.4%. The GTP binding signal, raw median fluorescence (lower = inhibition) (MCF (arbitrary fluorescence units)) in test [5] was found to be 213.

Turning to `CCOc1ccc(-n2nc3c(=O)[nH]nc(C)c3c2C)cc1`, the result in test [1], in test [4] and in test [6] was inactive. Moreover, the fluorescence, percent of control (lower = inhibition) in test [2] stood at 46.5%. In addition, the GTP binding, percent of control in test [3] was 60.9%. This compound also yielded a GTP binding signal, raw median fluorescence (lower = inhibition) (MCF (arbitrary fluorescence units)) in test [5] of 189.

For `COc1ccc(-c2cc(-c3ccccc3)c(C#N)c(=S)[nH]2)cc1`, the outcome in test [1], in test [4] and in test [6] was inactive. Besides, the fluorescence, percent of control (lower = inhibition) in test [2] was 28.8%. For the same compound, the GTP binding, percent of control in test [3] is 69.8%. In test [5], this compound registered a GTP binding signal, raw median fluorescence (lower = inhibition) (MCF (arbitrary fluorescence units)) of 225.

As for `Cc1nc2ncccn2c1-c1csc(Nc2ccccc2)n1`, the result in test [1], in test [4] and in test [6] was inactive. Besides, the fluorescence, percent of control (lower = inhibition) in test [2] stood at 26.5%. The compound further had a GTP binding, percent of control in test [3] of 40.8%. The compound further gave a GTP binding signal, raw median fluorescence (lower = inhibition) (MCF (arbitrary fluorescence units)) in test [5] of 105.

Regarding `O=C(O)c1ccccc1C(=O)OCc1ccccc1`, the result in test [1], in test [4] and in test [6] was inactive. For the same compound, the fluorescence, percent of control (lower = inhibition) in test [2] was determined as 105%. Moreover, the GTP binding, percent of control in test [3] was found to be 365%. This compound also had a GTP binding signal, raw median fluorescence (lower = inhibition) (MCF (arbitrary fluorescence units)) in test [5] of 408.

Take `COc1ccc(CNc2nc3ccccc3n2Cc2ccc(C)cc2)cc1OC`: the compound was classed as inactive in test [1], in test [4] and in test [6]. Moreover, the fluorescence, percent of control (lower = inhibition) in test [2] turned out to be 73%. This compound had a GTP binding, percent of control in test [3] of 73.9%. In test [5], this compound yielded a GTP binding signal, raw median fluorescence (lower = inhibition) (MCF (arbitrary fluorescence units)) of 343.

In the case of `Cc1nc(Nc2ccc(C(=O)O)cc2)nc(Nc2ccc(C(=O)O)cc2)c1[N+](=O)[O-]`, the result in test [1], in test [4] and in test [6] was inactive. The fluorescence, percent of control (lower = inhibition) in test [2] turned out to be 28.7%. In addition, in test [3], the GTP binding, percent of control was found to be 64.9%. Further, the GTP binding signal, raw median fluorescence (lower = inhibition) (MCF (arbitrary fluorescence units)) in test [5] stood at 111.

For `CC(C)Nc1nnc(SCC(=O)Nc2ccc3c(c2)C(=O)c2ccccc2C3=O)s1`, the result in test [1], in test [4] and in test [6] was inactive. In test [2], the fluorescence, percent of control (lower = inhibition) was 43.2%. The GTP binding, percent of control in test [3] was found to be 50.9%. This compound showed a GTP binding signal, raw median fluorescence (lower = inhibition) (MCF (arbitrary fluorescence units)) in test [5] of 0.
